Compounds without any hit were thinned out: in the full panel of roughly 83,000, 20% have a hit.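 Step 1: grow cells in 96-well plates. Step 2: add test compound at a single concentration. Step 3: incubate 48 h. Step 4: record percent growth.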 Active and inactive are the calls of the source. Rule for the calls: active = growth percent below 10; inactive = the rest.

The experiment has as its system 786-0 renal. The experiment is described as follows: NCI-60 one-dose screen, 48 h (100 = growth as untreated, 0 = no growth, -100 = all killed). As to conditions: 10 µM.
Regarding `COc1cccc(-c2ccnc(/N=C(\N)Nc3ccc(S(=O)(=O)Nc4nc(C)cc(C)n4)cc3)n2)c1`, the growth is 101% (inactive). Then `O/N=C(\CSc1nnc(-c2c[nH]c3ccccc23)n1-c1ccccc1)c1ccc(Cl)cc1`, with 34.1% (inactive); and `COC(=O)c1c(C(=O)OC)c2n(c1C)[C@@H]([C@@H](C)[C@H]1CC[C@H]3[C@@H]4CCC5=CC(=O)CC[C@]5(C)[C@H]4CC[C@]13C)SC2`, with 73.4% (inactive); and `Cc1ccc(-c2cc(C(=O)N=Nc3c(O)[nH]c4ccc(Br)cc34)c3ccccc3n2)cc1`, with 88.6% (inactive). On to `COc1ccc(-c2c(N)c(=O)n(C)c3ccccc23)cc1`, for which the growth was 73.5% (inactive). With `O=c1cc(-c2ccccc2)oc2cc(OCCCNCc3ccccc3)cc(O)c12`, the growth was -48% (active).

Turning to `COc1cccc2nc(Nc3cccc(NC(=O)c4ccc(CN5CCCN(C)CC5)c(C(F)(F)F)c4)c3)ccc12`, the growth is -84.9% (active).

For `COc1ccc(-c2cc(-c3cc(C(=O)c4ccc(Br)cc4)n4ccc(C)cc34)nc(N)c2C#N)cc1`, the growth was 56.9% (inactive). Consider `O=C1CCC(N2Cc3c(NCc4ccc(-c5ccccc5)cc4)cccc3C2=O)C(=O)N1` (configuration not stated), for which the growth is 70.8% (inactive). Turning to `COc1ccc(CN2[C@@H](C(=O)NCc3ccc(C(=O)NO)cc3)Cc3c([nH]c4ccccc34)[C@@H]2C2CC2)cc1`, the growth is 28.4% (inactive). With `CCOC(=O)c1c(CSc2ccccc2)n(C)c2cc(CN(C)C)c(O)c(CN(C)C)c12`, the growth was 45.3% (inactive). On to `CCOC(=O)CNC(=O)CN(Cc1ccccc1)C(=O)[C@@]1(C)CCC[C@]2(C)[C@H]3C[C@H]4C(C(C)C)=C[C@]3(CC[C@H]21)[C@@H]1C(=O)OC(=O)[C@@H]14`, for which the growth is 84.7% (inactive). As to `CC(=O)Nc1ccc(-c2cn(-c3cccc(C(=O)Nc4cc(C(F)(F)F)cc(C(F)(F)F)c4)c3)nn2)cn1`, the growth was -42.8% (active). With `NS(=O)(=O)c1ccc(N=Nc2c(O)n(CC(=O)Nc3ccccc3Br)c3ccccc23)cc1`, the growth was 20.1% (inactive). Take `N#Cc1c(Cl)nc(SCc2ccc(F)cc2)nc1-c1ccc(F)cc1`: the growth is 95.4% (inactive). Then `CN(C)c1ccc(/C=C/C(=O)c2ccc(NC(=O)CN3C(=O)NC(C)(c4ccccc4)C3=O)cc2)cc1` (configuration not stated), with 29.8% (inactive). `Cc1cc(C)nc(NS(=O)(=O)c2ccc(N/C(N)=N/c3nccc(-c4cccs4)n3)cc2)n1`: the growth is 111% (inactive). With `COc1ccc(/C=C/C(=O)c2ccc(N3CCN(C)CC3)cc2)c(C(F)(F)F)c1`, the growth was 41.6% (inactive). On to `Clc1ccc(/C=N/Nc2ncnc3sc4c(c23)CCN(Cc2ccccc2)C4)cc1`, for which the growth is -84.8% (active). Consider `COc1cccc(/C=N/NC(=O)c2ccc3nc(-c4ccc(Cl)cc4)[nH]c3c2)c1O`, for which the growth was -90.3% (active).

Consider `COc1ccc(-c2nc(S(=O)(=O)c3ccc(C)cc3)c(S(=O)(=O)CC(=O)N(C)Cc3ccccc3)o2)cc1`, for which the growth was 22.2% (inactive).

Take `CC1=C2C(=C[C@@](C)(CO)[C@@H]2O)/C(=N\N)[C@](C)(O)C12CC2`: the growth is 6.59% (active). Consider `CC(=O)c1ccc(Nc2nc(SC(C)C)nc(-c3ccccc3)c2C#N)cc1`, for which the growth was -56.6% (active). As to `CCN1CCN(Cc2ccc(NC(=O)c3cccc(-n4cc(-c5ccc(NC(C)=O)nc5)nn4)c3)cc2C(F)(F)F)CC1`, the growth is 58.5% (inactive).

For `CC(C)c1ccc(C(=O)Nc2sc3c(c2C(N)=O)CCC(=O)C3=O)cc1`, the growth was 113% (inactive). As for `COc1cc(C2CC(c3ccc(C)cc3)=Nc3c(N)nc(N)nc3N2)ccc1Oc1nc(Nc2ccc(F)cc2)nc(N(C)C)n1` (configuration not stated), the growth was 50.4% (inactive). `O=c1c2ccccc2nc(COc2ccccc2)n1/N=C/c1ccc(N2CCCC2)cc1`: the growth was 92.8% (inactive). Regarding `CCN1CCN(c2ccc(NC(=O)Nc3ccc4c(c3F)CCN4c3ccnc(C(=O)NC)c3)cc2C(F)(F)F)CC1`, the growth is -95.9% (active). As for `O=c1[nH]c2ccccc2cc1CSc1ccc(Nc2nccc(-c3ccc4ccccc4c3)n2)cc1`, the growth was 51.7% (inactive).

With `O=C(CNc1nc(-c2ccccc2)cs1)Nc1cccc(Cl)c1`, the growth is 54.6% (inactive).

On to `O=c1[nH]c2ccccc2cc1CSc1ccc(Nc2nccc(-c3ccc(Cl)cc3)n2)cc1`, for which the growth was -80.1% (active). On to `O=C1Nc2cc(-c3ccc(NC(=O)c4cccc([N+](=O)[O-])c4)cc3)ccc2/C1=C/c1ccc[nH]1`, for which the growth is 103% (inactive). `COc1ccc(-c2ccc(/C=N/NC(=O)c3[nH]c4ccc(Br)cc4c3-c3ccccc3)o2)cc1`: the growth was 34.9% (inactive). `CN1CCN(c2ccc(C(=O)/C=C/c3cc(C(F)(F)F)ccc3Cl)cc2)CC1`: the growth is -83.1% (active). In the case of `COc1ccc(-c2cc(-c3cc(C(=O)c4ccccc4)n4ccc(C)cc34)nc(N)c2C#N)cc1`, the growth is 13.5% (inactive).

In the case of `O=C(Nc1ccc(I)cc1)Nc1nc2ccc([N+](=O)[O-])cc2s1`, the growth was -100% (active).

Take `CCCCCCCCCCCCCCCCCCCC(=O)NCCc1c[nH]c2ccc(O)cc12`: the growth is 100% (inactive).

The values above are taken from PubChem BioAssay (NCI).
